Screens: PubChem, National Center for Advancing Translational Sciences (NCATS)
GLP1R inv ag: qHTS of GLP-1 Receptor Inverse Agonists (Inhibition Mode). HEK293 GLP-1R CRE-luciferase, luminescence, 24 h; GLP-1R form is constitutively active. Potency, µM (top dose mostly 38.3 µM), for the others: top-dose activity change, negative = inhibition, usual class: inhibitors. 1.6% of 410,000 active; further: on the % scale 0 is the no-effect control and ±100 the full control effect; nearly all actives have a fitted effect of over 55% in size
Target sequence (P43220 whole entry, looked up): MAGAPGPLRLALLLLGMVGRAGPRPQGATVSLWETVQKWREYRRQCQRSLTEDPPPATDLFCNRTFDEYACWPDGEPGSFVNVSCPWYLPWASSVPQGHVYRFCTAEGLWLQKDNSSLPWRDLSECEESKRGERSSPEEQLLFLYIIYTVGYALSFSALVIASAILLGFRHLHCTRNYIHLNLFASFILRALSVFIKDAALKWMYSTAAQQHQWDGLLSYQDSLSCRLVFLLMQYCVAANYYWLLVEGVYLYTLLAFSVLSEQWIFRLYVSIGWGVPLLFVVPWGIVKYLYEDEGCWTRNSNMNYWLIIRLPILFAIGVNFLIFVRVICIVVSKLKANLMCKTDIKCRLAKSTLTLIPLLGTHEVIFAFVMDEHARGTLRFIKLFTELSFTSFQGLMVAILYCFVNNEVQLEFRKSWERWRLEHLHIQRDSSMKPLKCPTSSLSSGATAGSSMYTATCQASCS
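Constitutively active GLP-1R drives a cAMP-responsive luciferase in stably transfected HEK293 cells; test compounds are added after overnight (12 h) attachment and left 24 hr, and signal loss in luminescence marks inhibition.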
PTHR1 agonist: qHTS for PTHR1 Agonists: Primary Screen | HEK293 GP2 PTHR1 cells, GloSensor cAMP luminescence, 1 h | Potency, µM (top dose mostly 115 µM), for inactives: top-dose activation, usual class: activators | 0.075% of 410,000 active | AID 743266, 2014; further: nearly all actives have a fitted effect of over 55% in size
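HEK-293-derived GP2 cells expressing PTHR1 and a GloSensor cAMP reporter, 3,000/well, plated overnight, given luciferin plus IBMX (each 0.5 mM as added) for 1 h at 37 °C, then compound for 1 h at 37 °C. Luminescence was read after 15 min at room temperature.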
HEK293 tox: qHTS of GLP-1 Receptor Inverse Agonists: Cytotox Screen; HEK293 cAMP-luciferase reporter cells, luminescence, 24 h; Potency, µM (series often up to 38.3 µM), inactives show at the top dose activity change, negative = inhibition, actives largely listed as inhibitors; 0.13% of 410,000 active; AID 624418, 2012;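 further: loss of luciferase light is scored as toxicity; on the % scale 0 is the no-effect control and ±100 the full control effect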
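To flag toxic compounds, the library was rerun on cells for 24 hr at 37 deg C and 5% CO2. Viability-linked luminescence was captured 12 min after adding luciferase detection reagent.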
GLP-1R agonist: qHTS of GLP-1 Receptor Agonists | Glucagon-like peptide 1 receptor (Homo sapiens), P43220 | HEK293 GLP-1R CRE-luciferase, luminescence, 4-6 h; cells express a hypersensitive GLP-1R form | Potency, µM (highest dose often 45.6 µM), for inactives: at the highest dose activation, usual class: activators | 0.007% of 380,000 active | AID 624172, 2012; further: % of control where 0% means no effect
Active calls of the source: *; i = inactive; ? = inconclusive; / = no result given; [ ] = another dose, or the depositor's remark. In the library only some 1.7% were active in any assay of this set; here they are far more common. The call rests on the fitted dose curve; in most records, active means well fitted curve in the direction sought with a large enough effect; inconclusive means small, poorly fitted or top-dose-only effect, or another doubt; inactive means no such curve, though single readings can be large; an effect the other way counts as inactive or inconclusive. Potency means the concentration at half of the fitted maximal effect.

SMILES	GLP1R inv ag	PTHR1 agonist	HEK293 tox	GLP-1R agonist
CCCOc1ccc(NC(=O)CC2C(=O)N(CC)C(=S)N2CCCN2CCN(Cc3ccccc3)CC2)cc1 (configuration not stated)	7.08µM*	i	?	-2.6%
CN1C(=O)C(CC(=O)Nc2ccc(F)cc2)N(Cc2cccs2)C1=S (configuration not stated)	?	-2.0%	-23.9%	8.6%
CCC(=O)N1CCN(c2ccccc2NC(=S)NC(=O)c2cccc([N+](=O)[O-])c2)CC1	?	i	-1.7%	22.4%
COc1ccc(NC(=O)CSCC(=O)N(C)Cc2ccc(Cl)c(Cl)c2)cc1	10µM*	-29.5%	-4.8%	20.8%
CCC1CCCCN1C(=O)c1nn(-c2ccc(C)cc2)c(=O)c2c1c1ccccc1n2C (configuration not stated)	0.5%	-21.7%	-0.5%	/
O=C1OC2C(O)C(O)OC2C1O (configuration not stated)	/	/	/	1.8%
CN(C)c1oc(-c2ccc(COc3ccccc3)o2)nc1C#N	-5.6%	-24.8%	0.3%	/
O=C(N/N=C/c1ccc(N2CCOCC2)s1)c1ccccc1Br	66.2%	i	14.5%	5.8%
CCCC(C(=O)NCc1ccco1)N(C(=O)CNS(=O)(=O)c1ccc(Cl)cc1)C1CCCC1 (configuration not stated)	10µM*	i	-7.8%	-20.1%
S=C(Nc1ccc(Br)cc1)NC1CCCCC1	?	-47.4%	?	-4.9%
O=C(NCCc1ccccc1)C1CCCN(c2nc3ccccc3s2)C1 (configuration not stated)	10µM*	i	-6.9%	8.1%
Cc1ccc(Nc2nc(-c3ccccc3)cs2)nc1	?	-36.5%	-14.1%	0.1%
CCCN(CC(=O)Nc1ccccc1Br)CC(=O)Nc1ccc(F)c(F)c1F	?	-28.8%	-16.3%	18.8%
Cc1ccc(OCC(=O)Nc2ccc(C(=O)OCc3cc(=O)n4ccsc4n3)cc2)cc1C	-22.7%	-16.8%	-3.2%	/
O=C(N/N=C/c1cccs1)c1n[nH]c2c1CCCC2	3.16µM*	-35.1%	-33.9%	-1.7%
CCCCCCC(C)n1[nH]c(=O)c2c(C)cc(C)nc21 (configuration not stated)	10µM*	i	20.1%	8.9%
COc1ccc(NS(=O)(=O)c2ccc3[nH]c4c(c3c2)CCCCCC4)cc1	?	-17.5%	-4.2%	/
O=c1[nH]nc(Sc2ncnc3sccc23)n1CCc1ccccc1	5.62µM*	-22.6%	?	-6.8%
Cc1cccc(NC(=S)NC(=O)c2cccs2)n1	10µM*	i	?	?
CCCCCCCCCCCCCCCC[N+](C)(C)CCl	3.55µM*	-39.3%	?	-27.2%
Clc1cccc(-c2nc(-c3ccccn3)no2)c1	-76.2%	-6.2%[57.5 µM]	7.1%	-17.2%
Cc1noc(C)c1COC(=O)CCN1c2ccccc2Sc2ccccc21	4.47µM*	i	15.6%	16.2%
O=C(NCc1ccccc1)c1onc(CSc2ccccc2)c1C(=O)NCC1CC1	3.55µM*	i	0.4%	-3.6%
Cc1oc(C(C)(C)C)cc1C(=O)N1CCN(C(c2ccccc2)c2ccccc2)CC1	7.94µM*	-18.4%	-3.8%	0.7%
C/C=C/c1ccc(OCCCCN2CCN(CC)CC2)c(OC)c1	?	i	7.7%	6.1%
SMILES	GLP1R inv ag	PTHR1 agonist	HEK293 tox	GLP-1R agonist
CN1CCCN(C(c2ccccc2)c2ccc(Cl)cc2)CC1 (configuration not stated)	?	-58.8%	?	21.3%
O=C(C1=COCCO1)N1CCN(C(c2ccccc2)c2ccccc2)CC1	10µM*	-49.9%	44.2%	3.0%
CCOC(=O)c1ccc(C#Cc2ccc3c(c2)C(C)(C)CCS3)nc1	/	/	/	4.5%
Cc1cc(Cl)ccc1NC(=O)CN1C(=O)CSc2ccc(S(=O)(=O)N3CCOCC3)cc21	11.2µM*	-26.4%	-20.9%	4.9%
CC(NC(=O)NC1CCCCC1)c1ccc2c(c1)OCO2 (configuration not stated)	?	-5.4%	-2.7%	4.1%
CCc1nn2c(=O)cc(COC(=O)c3ccccc3NC(=O)COc3ccc(F)cc3)nc2s1	13.5%	i	3.1%	/
COc1cc(-c2nc3ccc(C)cn3c2NCc2ccccc2)ccc1SC1CCCCC1	3.98µM*	-27.6%	-14.6%	-0.3%
CCCCCCN1C[C@@H](n2cc(-c3ccc(F)cc3)nn2)[C@H](O)C[C@@H]1c1ccc(OC)cc1	3.16µM*	-60.6%	?	-1.7%
O=C(/C=C/c1cccc(Br)c1)N1CCN(c2cccc(C(F)(F)F)c2)CC1	?	-6.4%	-6.1%	-0.8%
O=C(NCCCCc1ccccc1)c1cccc(NC(=O)c2ccccc2)c1	10µM*	-14.0%	-16.6%	-0.3%
COc1cc(Cl)c(NC(=O)CN(C)S(=O)(=O)c2ccc3[nH]c4c(c3c2)CCCC4)c(OC)c1	?	-13.6%	-2.4%	/
CCCN1CCN(S(=O)(=O)c2ccc3c(c2)NC(=O)C(C)S3)CC1 (configuration not stated)	-20.5%	-15.8%	-11.8%	-2.2%
COc1cccc(C(=O)NC(=S)Nc2ccccc2N2CCCC2)c1	5.01µM*	-15.4%	?	25.0%
COCCN1CCCC(CNCc2cn(C)nc2-c2ccc(Oc3ccccc3)cc2)C1 (configuration not stated)	?	-16.5%	?	15.7%
COc1ccc(CN2CCC(CNS(=O)(=O)c3cccc(C(F)(F)F)c3)CC2)cc1	11.2µM*	-66.1%	-28.4%	5.5%
COc1ccccc1NS(=O)(=O)c1cc(C(=O)NCC(c2ccco2)N2CCCCC2)ccc1C (configuration not stated)	10µM*	-60.5%	-12.4%	9.6%
COc1ccccc1C(=O)NCC(c1cccs1)N1CCc2ccccc21 (configuration not stated)	10µM*	-24.2%	-0.2%	-4.2%
COc1cccc(C(=O)O/N=C(\N)c2ccccn2)c1OC	7.94µM*	-41.3%	10.3%	-9.5%
COc1ccc2c(c1)CCc1c(C(=O)N3CC4(C)CC3CC(C)(C)C4)noc1-2 (configuration not stated)	12.6µM*	i	-10.8%	2.0%
O=S(=O)(NCCc1csc2nc(-c3ccccc3)nn12)c1cc(F)ccc1F	11.6%	-14.2%	-10.6%	/
Cc1cccc(Cn2c(C(=O)OC(C)C)cc3c2ccn3C)c1	5.01µM*	-8.9%[57.5 µM]	3.2%	0.5%
CC(=O)NS(=O)(=O)c1ccc(NC(=O)c2ccc3c(c2)OCO3)cc1	5.6%	-3.9%	4.4%	-2.3%
COc1cccc(C(=O)O/N=C(\N)c2ccncc2)c1OC	0.6%	i	-4.1%	6.3%
